Results reported in article PMC9911399, “Two distinct binding modes provide the RNA-binding protein RbFox with extraordinary sequence specificity”.
Where a chain is given by its changes, count along the chain named. Over roughly 16,000 sequences, “ka relative to ugcaugu” has its median near 0.096; the highest 2% begin near 0.35. The sample as a whole holds a higher share of the highest values than the screen did.

T1: RBFOX1 RRM RbFoxmut (Fox-RRM*) (Homo sapiens, UniProt Q9NWB1 109-208, R118D;E147R;N151S;E152T)
T1 sequence: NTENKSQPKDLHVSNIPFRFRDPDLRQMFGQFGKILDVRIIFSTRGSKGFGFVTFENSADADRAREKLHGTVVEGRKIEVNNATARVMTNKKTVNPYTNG

B1: UAUCAUA (DNA:RNA)
RNA: GGGAGACCGGAAUUCAGAUUGUCCUAUCAUAUUAAAUCCCGUCGUAGCCACCA
DNA 1: CAATCTGAATTCCGGTCTCCC
DNA 2: TGGTGGCTACGACGGGATT
B2: GAAGCUA (DNA:RNA)
RNA: B1 RNA with U25G, U27A, C28G, A29C
DNA 1: CAATCTGAATTCCGGTCTCCC
DNA 2: TGGTGGCTACGACGGGATT
B3: CAGCUCU (DNA:RNA)
RNA: B1 RNA with U25C, U27G, A29U, U30C, A31U
DNA 1: CAATCTGAATTCCGGTCTCCC
DNA 2: TGGTGGCTACGACGGGATT
B4: GUAUCAG (DNA:RNA)
RNA: GGGAGACCGGAAUUCAGAUUGUCCGUAUCAGUUAAAUCCCGUCGUAGCCACCA
DNA 1: CAATCTGAATTCCGGTCTCCC
DNA 2: TGGTGGCTACGACGGGATT
B5: AGUCGCC (DNA:RNA)
RNA: B1 RNA with U25A, A26G, A29G, U30C, A31C
DNA 1: CAATCTGAATTCCGGTCTCCC
DNA 2: TGGTGGCTACGACGGGATT
B6: UCGGAGC (DNA:RNA)
RNA: B1 RNA with A26C, U27G, C28G, U30G, A31C
DNA 1: CAATCTGAATTCCGGTCTCCC
DNA 2: TGGTGGCTACGACGGGATT
B7: AACUUUG (DNA:RNA)
RNA: B4 RNA with G25A, U26A, A27C, C29U, A30U
DNA 1: CAATCTGAATTCCGGTCTCCC
DNA 2: TGGTGGCTACGACGGGATT
B8: AAGUAUG (DNA:RNA)
RNA: B1 RNA with U25A, U27G, C28U, A31G
DNA 1: CAATCTGAATTCCGGTCTCCC
DNA 2: TGGTGGCTACGACGGGATT
B9: GGUAUCG (DNA:RNA)
RNA: B4 RNA with U26G, A27U, U28A, C29U, A30C
DNA 1: CAATCTGAATTCCGGTCTCCC
DNA 2: TGGTGGCTACGACGGGATT
B10: CUUAUGU (DNA:RNA)
RNA: B4 RNA with G25C, A27U, U28A, C29U, A30G, G31U
DNA 1: CAATCTGAATTCCGGTCTCCC
DNA 2: TGGTGGCTACGACGGGATT
B11: CAUAUGU (DNA:RNA)
RNA: B1 RNA with U25C, C28A, A29U, U30G, A31U
DNA 1: CAATCTGAATTCCGGTCTCCC
DNA 2: TGGTGGCTACGACGGGATT
B12: AAGUAUC (DNA:RNA)
RNA: B1 RNA with U25A, U27G, C28U, A31C
DNA 1: CAATCTGAATTCCGGTCTCCC
DNA 2: TGGTGGCTACGACGGGATT
B13: AAGUAAA (DNA:RNA)
RNA: B1 RNA with U25A, U27G, C28U, U30A
DNA 1: CAATCTGAATTCCGGTCTCCC
DNA 2: TGGTGGCTACGACGGGATT
B14: CGUAUGU (DNA:RNA)
RNA: B1 RNA with U25C, A26G, C28A, A29U, U30G, A31U
DNA 1: CAATCTGAATTCCGGTCTCCC
DNA 2: TGGTGGCTACGACGGGATT
B15: AGGUAGC (DNA:RNA)
RNA: B4 RNA with G25A, U26G, A27G, C29A, A30G, G31C
DNA 1: CAATCTGAATTCCGGTCTCCC
DNA 2: TGGTGGCTACGACGGGATT
B16: AGGUAUC (DNA:RNA)
RNA: B1 RNA with U25A, A26G, U27G, C28U, A31C
DNA 1: CAATCTGAATTCCGGTCTCCC
DNA 2: TGGTGGCTACGACGGGATT
B17: CGGUAUG (DNA:RNA)
RNA: B4 RNA with G25C, U26G, A27G, C29A, A30U
DNA 1: CAATCTGAATTCCGGTCTCCC
DNA 2: TGGTGGCTACGACGGGATT
B18: AGGUAUG (DNA:RNA)
RNA: B4 RNA with G25A, U26G, A27G, C29A, A30U
DNA 1: CAATCTGAATTCCGGTCTCCC
DNA 2: TGGTGGCTACGACGGGATT
B19: CCCGGUA (DNA:RNA)
RNA: B1 RNA with U25C, A26C, U27C, C28G, A29G
DNA 1: CAATCTGAATTCCGGTCTCCC
DNA 2: TGGTGGCTACGACGGGATT
B20: GCUACCU (DNA:RNA)
RNA: B4 RNA with U26C, A27U, U28A, A30C, G31U
DNA 1: CAATCTGAATTCCGGTCTCCC
DNA 2: TGGTGGCTACGACGGGATT
B21: CCGCCGU (DNA:RNA)
RNA: B4 RNA with G25C, U26C, A27G, U28C, A30G, G31U
DNA 1: CAATCTGAATTCCGGTCTCCC
DNA 2: TGGTGGCTACGACGGGATT
B22: AUGCGAA (DNA:RNA)
RNA: B4 RNA with G25A, A27G, U28C, C29G, G31A
DNA 1: CAATCTGAATTCCGGTCTCCC
DNA 2: TGGTGGCTACGACGGGATT
B23: CUGUCGA (DNA:RNA)
RNA: B4 RNA with G25C, A27G, A30G, G31A
DNA 1: CAATCTGAATTCCGGTCTCCC
DNA 2: TGGTGGCTACGACGGGATT
B24: AAGGGCC (DNA:RNA)
RNA: B1 RNA with U25A, U27G, C28G, A29G, U30C, A31C
DNA 1: CAATCTGAATTCCGGTCTCCC
DNA 2: TGGTGGCTACGACGGGATT
B25: CUCUACC (DNA:RNA)
RNA: B4 RNA with G25C, A27C, C29A, A30C, G31C
DNA 1: CAATCTGAATTCCGGTCTCCC
DNA 2: TGGTGGCTACGACGGGATT
B26: UAGCGCA (DNA:RNA)
RNA: B1 RNA with U27G, A29G, U30C
DNA 1: CAATCTGAATTCCGGTCTCCC
DNA 2: TGGTGGCTACGACGGGATT
B27: GUUAUGA (DNA:RNA)
RNA: B4 RNA with A27U, U28A, C29U, A30G, G31A
DNA 1: CAATCTGAATTCCGGTCTCCC
DNA 2: TGGTGGCTACGACGGGATT
B28: GGUAUGA (DNA:RNA)
RNA: B1 RNA with U25G, A26G, C28A, A29U, U30G
DNA 1: CAATCTGAATTCCGGTCTCCC
DNA 2: TGGTGGCTACGACGGGATT
B29: GUCCUCG (DNA:RNA)
RNA: B4 RNA with A27C, U28C, C29U, A30C
DNA 1: CAATCTGAATTCCGGTCTCCC
DNA 2: TGGTGGCTACGACGGGATT
B30: CGUAUGA (DNA:RNA)
RNA: B1 RNA with U25C, A26G, C28A, A29U, U30G
DNA 1: CAATCTGAATTCCGGTCTCCC
DNA 2: TGGTGGCTACGACGGGATT
B31: UCGUCCG (DNA:RNA)
RNA: B4 RNA with G25U, U26C, A27G, A30C
DNA 1: CAATCTGAATTCCGGTCTCCC
DNA 2: TGGTGGCTACGACGGGATT
B32: UCGUAUG (DNA:RNA)
RNA: B1 RNA with A26C, U27G, C28U, A31G
DNA 1: CAATCTGAATTCCGGTCTCCC
DNA 2: TGGTGGCTACGACGGGATT

These binders were tested against T1, RBFOX1 RRM RbFoxmut (Fox-RRM*) (assay: EMSA; HiTS-Eq, 1 nM pool, 10 min; buffer printed only for the single-RNA assays: 10 mM Tris pH 7.5, 150 mM NaCl, 3.4 mM EDTA, 0.001% NP-40, 30 C). Details: tags: His6 N-terminal (pET28a); label: 5' 32P.
In short: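 These values rest on relative association constants, computed from read-count changes of each RNA species versus the control reaction and normalised to the cognate motif. Reads came from free RNA recovered by 8% native PAGE after purified RbFox RRM (wild type or mutant) at increasing concentrations was equilibrated for 10 min in 50 µL with 1 nM of a 5′-radiolabelled pool with 7 randomized nucleotides and DNA-annealed flanks.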

| Binder | binding signal |
| --- | --- |
| B1 | 0.0784 KA relative to UGCAUGU |
| B2 | 0.0968 KA relative to UGCAUGU |
| B3 | 0.0953 KA relative to UGCAUGU |
| B4 | 0.229 KA relative to UGCAUGU |
| B5 | 0.0636 KA relative to UGCAUGU |
| B6 | 0.0837 KA relative to UGCAUGU |
| B7 | 0.0853 KA relative to UGCAUGU |
| B8 | 0.498 KA relative to UGCAUGU |
| B9 | 0.348 KA relative to UGCAUGU |
| B10 | 0.158 KA relative to UGCAUGU |
| B11 | 0.149 KA relative to UGCAUGU |
| B12 | 0.151 KA relative to UGCAUGU |
| B13 | 0.124 KA relative to UGCAUGU |
| B14 | 0.554 KA relative to UGCAUGU |
| B15 | 0.114 KA relative to UGCAUGU |
| B16 | 0.191 KA relative to UGCAUGU |

| Binder | binding signal |
| --- | --- |
| B17 | 0.885 KA relative to UGCAUGU |
| B18 | 1.01 KA relative to UGCAUGU |
| B19 | 0.111 KA relative to UGCAUGU |
| B20 | 0.0731 KA relative to UGCAUGU |
| B21 | 0.133 KA relative to UGCAUGU |
| B22 | 0.131 KA relative to UGCAUGU |
| B23 | 0.0775 KA relative to UGCAUGU |
| B24 | 0.148 KA relative to UGCAUGU |
| B25 | 0.0729 KA relative to UGCAUGU |
| B26 | 0.124 KA relative to UGCAUGU |
| B27 | 0.206 KA relative to UGCAUGU |
| B28 | 0.468 KA relative to UGCAUGU |
| B29 | 0.114 KA relative to UGCAUGU |
| B30 | 0.258 KA relative to UGCAUGU |
| B31 | 0.0959 KA relative to UGCAUGU |
| B32 | 0.87 KA relative to UGCAUGU |
